PubChem BioAssay (EPA / NIEHS)
Records with an inconclusive call do not appear. The source made the active and inactive calls. The calls were made as follows, unless noted: active = hit-call score of the fitted dose curve at least 0.9, where 1 is the maximum; inactive = score below 0.9.

What was measured:
[1] = ATG_TAL_CIS: Attagene CIS-FACTORIAL HepG2 Assay for human TAL Basal Promoter (AID 2282966); details: HepG2 Attagene cis-factorial TAL promoter reporter; actives raise or lower the signal;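 also: background control endpoint measuring basal TAL promoter reporter mRNA not a specific factor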
In short: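 HepG2 cells transiently transfected with multiplexed cis-promoter reporter units, dosed 24 h. Reporter mRNA quantified by RT-PCR, 6-FAM labelling, HpaI digestion and capillary electrophoresis; TAL basal promoter serves as background control, fitted bidirectionally versus DMSO.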

[2] = ATG_TGFb_CIS: Attagene CIS-FACTORIAL HepG2 Assay for human Transforming Growth Factor (TGF) (AID 2282967); details: HepG2 Attagene CIS TGFb reporter, mRNA transcription; actives raise or lower the signal
In short: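 Transcript-level reporter readout: HepG2 transfectants, 24 h exposure, RNA to cDNA, reporter-specific PCR, fluorescent primer extension, capillary sizing against ROX standards. Gain- or loss-of-signal relative to DMSO.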

[3] = ATG_VDRE_CIS: Attagene CIS-FACTORIAL HepG2 Assay for human Vitamin D Receptor Element (VDRE) (AID 2282968); details: HepG2 VDRE cis-reporter transcription, actives raise or lower the signal
In short: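 In transiently transfected HepG2 liver cells, gain or loss of reporter mRNA after 24 h exposure is scored relative to DMSO, using fluorescence detection by capillary electrophoresis of RT-PCR products.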

[4] = ATG_M_19_TRANS: Attagene TRANS-FACTORIAL HepG2 Assay for M19 Transcription Factor (Internal Marker) (AID 2282974; active = hit-call score of the fitted dose curve at least 0.9, where 1 is the maximum); details: HepG2 Attagene TRANS-FACTORIAL M19 internal marker reporter
In short: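 Transfected HepG2 (GAL4-UAS MRTUs), 24 h compound, TriZol RNA, DNase-treated RT, reporter PCR, FAM label, HpaI digest, CE fluorescence; gain vs DMSO.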

[5] = molecular target: Steroid hormone receptor ERR1 (Homo sapiens) (UniProt P11474); test: ATG_ERRa_TRANS: Attagene TRANS-FACTORIAL HepG2 Assay for human Estrogen-Related Receptor alpha (ERRa) (AID 2282971; active = hit-call score of the fitted dose curve at least 0.9, where 1 is the maximum); details: HepG2 Attagene TRANS reporter, ERRa transactivation
Sequence of Steroid hormone receptor ERR1 (Homo sapiens) (P11474 whole entry, looked up, the tested form may be a part): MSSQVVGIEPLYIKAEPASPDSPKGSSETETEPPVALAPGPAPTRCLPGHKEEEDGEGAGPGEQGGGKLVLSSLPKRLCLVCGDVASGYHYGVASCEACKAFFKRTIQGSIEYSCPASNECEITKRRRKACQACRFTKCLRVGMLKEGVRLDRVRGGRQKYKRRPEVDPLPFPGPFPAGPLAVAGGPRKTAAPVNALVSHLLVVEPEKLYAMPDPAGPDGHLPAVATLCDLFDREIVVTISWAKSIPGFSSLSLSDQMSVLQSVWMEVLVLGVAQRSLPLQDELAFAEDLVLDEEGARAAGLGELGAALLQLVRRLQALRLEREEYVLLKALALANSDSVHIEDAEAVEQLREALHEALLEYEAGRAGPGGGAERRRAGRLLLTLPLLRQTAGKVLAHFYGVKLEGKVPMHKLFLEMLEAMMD
In short: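 HepG2 cells transiently transfected with GAL4-UAS reporter units and chimeric NR-Gal4 constructs; after 24 hour compound incubation, reporter mRNA quantified by RT-PCR, fluorescent labelling and capillary electrophoresis, gain of signal versus DMSO.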

[6] = molecular target: X-box-binding protein 1 (Homo sapiens) (UniProt P17861); test: ATG_Xbp1_CIS: Attagene CIS-FACTORIAL HepG2 Assay for human X-box Binding Protein 1 (XBP1) (AID 2282972); details: HepG2 XBP1 cis-element reporter, Attagene multiplex; actives raise or lower the signal
Sequence of X-box-binding protein 1 (Homo sapiens) (P17861 whole entry, looked up): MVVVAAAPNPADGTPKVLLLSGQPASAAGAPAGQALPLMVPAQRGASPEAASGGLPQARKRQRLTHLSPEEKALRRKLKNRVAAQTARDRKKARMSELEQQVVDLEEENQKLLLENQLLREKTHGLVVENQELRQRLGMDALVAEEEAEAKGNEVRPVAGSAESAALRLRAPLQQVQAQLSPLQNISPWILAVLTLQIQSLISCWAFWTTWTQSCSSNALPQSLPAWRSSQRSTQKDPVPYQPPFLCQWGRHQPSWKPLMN
In short: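 After a 24-hour chemical exposure of HepG2 cells carrying cis-regulated reporters, reporter mRNA levels are assessed. Quantification uses RT-PCR, 6-FAM labelling and capillary electrophoresis. Gain- or loss-of-signal is fitted against DMSO.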

[7] = ATG_GAL4_TRANS: Attagene TRANS-FACTORIAL HepG2 Assay for GAL4 (Internal Marker) (AID 2282976; active = hit-call score of the fitted dose curve at least 0.9, where 1 is the maximum); details: HepG2 Attagene TRANS GAL4 internal marker reporter
In short: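 Background-control readout: GAL4-UAS reporter transcript in transiently transfected HepG2 cells after 24 h compound exposure. Measured by RT-PCR, 6-FAM primer extension, HpaI digest and capillary electrophoresis; gain-of-signal fit versus DMSO.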

[8] = molecular target: Glucocorticoid receptor (Homo sapiens) (UniProt P04150); test: ATG_GR_TRANS: Attagene TRANS-FACTORIAL HepG2 Assay for human Glucocorticoid Receptor (GR) (AID 2282978; active = hit-call score of the fitted dose curve at least 0.9, where 1 is the maximum;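 also: activators score as hits since higher reporter transcript over DMSO is fitted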); details: HepG2 Attagene TRANS GR reporter, mRNA transcription
Sequence of Glucocorticoid receptor (Homo sapiens) (P04150 whole entry, looked up): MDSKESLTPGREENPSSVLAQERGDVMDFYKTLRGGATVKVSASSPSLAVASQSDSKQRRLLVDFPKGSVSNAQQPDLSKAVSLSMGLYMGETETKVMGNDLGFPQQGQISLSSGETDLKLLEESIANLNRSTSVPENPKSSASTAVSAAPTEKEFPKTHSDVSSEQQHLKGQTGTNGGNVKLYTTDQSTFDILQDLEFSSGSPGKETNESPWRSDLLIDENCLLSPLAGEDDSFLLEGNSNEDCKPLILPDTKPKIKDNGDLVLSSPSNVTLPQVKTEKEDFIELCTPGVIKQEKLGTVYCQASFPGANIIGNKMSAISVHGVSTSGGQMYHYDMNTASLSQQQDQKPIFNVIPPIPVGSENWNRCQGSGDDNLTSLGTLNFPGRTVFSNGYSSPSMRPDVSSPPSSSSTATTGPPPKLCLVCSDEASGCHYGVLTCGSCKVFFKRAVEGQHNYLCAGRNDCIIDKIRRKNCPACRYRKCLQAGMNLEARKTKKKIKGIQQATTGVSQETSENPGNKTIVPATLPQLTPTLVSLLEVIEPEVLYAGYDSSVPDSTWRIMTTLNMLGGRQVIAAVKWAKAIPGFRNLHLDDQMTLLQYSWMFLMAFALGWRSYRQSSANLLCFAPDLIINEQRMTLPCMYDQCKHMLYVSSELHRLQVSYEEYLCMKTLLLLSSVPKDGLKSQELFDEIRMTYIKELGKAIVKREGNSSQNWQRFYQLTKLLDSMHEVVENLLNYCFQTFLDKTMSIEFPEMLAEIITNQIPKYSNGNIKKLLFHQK
In short: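 After 24 h incubation with test chemical, transfected HepG2 cells were lysed for RNA; reporter cDNA was amplified, FAM-labelled, HpaI-digested and sized on a capillary analyser. Signal gain relative to DMSO was scored.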

[9] = molecular target: Estrogen receptor (Homo sapiens) (UniProt P03372); test: ATG_ERa_TRANS: Attagene TRANS-FACTORIAL HepG2 Assay for human Estrogen Receptor alpha (ERa) (AID 2282970; active = hit-call score of the fitted dose curve at least 0.9, where 1 is the maximum); details: HepG2 Attagene TRANS ERa GAL4 reporter, mRNA
Sequence of Estrogen receptor (Homo sapiens) (P03372 whole entry, looked up, the tested form may be a part): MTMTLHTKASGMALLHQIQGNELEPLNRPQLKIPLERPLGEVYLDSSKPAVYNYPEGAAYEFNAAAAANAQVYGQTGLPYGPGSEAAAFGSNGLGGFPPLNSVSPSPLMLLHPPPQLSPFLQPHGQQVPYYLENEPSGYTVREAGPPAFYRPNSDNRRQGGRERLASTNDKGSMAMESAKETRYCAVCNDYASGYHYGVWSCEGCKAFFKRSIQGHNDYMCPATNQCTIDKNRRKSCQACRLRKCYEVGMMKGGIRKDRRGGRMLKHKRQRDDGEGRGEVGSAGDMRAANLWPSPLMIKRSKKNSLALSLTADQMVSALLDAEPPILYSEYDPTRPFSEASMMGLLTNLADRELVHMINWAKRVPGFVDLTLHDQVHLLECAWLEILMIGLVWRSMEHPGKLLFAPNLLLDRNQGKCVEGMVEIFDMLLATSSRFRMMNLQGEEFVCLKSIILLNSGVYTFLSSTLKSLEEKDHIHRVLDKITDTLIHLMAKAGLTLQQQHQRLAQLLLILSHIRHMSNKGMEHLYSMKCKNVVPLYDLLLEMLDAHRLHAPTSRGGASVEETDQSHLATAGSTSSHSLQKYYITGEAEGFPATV
In short: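 HepG2 cells transiently transfected with multiplexed GAL4-UAS reporter units read out chimeric NR-Gal4 activity. After 24 h compound exposure, reporter mRNA was quantified by RT-PCR, 6-FAM labeling, HpaI digestion and capillary electrophoresis, relative to DMSO.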

[10] = molecular target: Estrogen-related receptor gamma (Homo sapiens) (UniProt P62508); test: ATG_ERRg_TRANS: Attagene TRANS-FACTORIAL HepG2 Assay for human Estrogen-Related Receptor gamma (ERRg) (AID 2282977; active = hit-call score of the fitted dose curve at least 0.9, where 1 is the maximum;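 also: hits increase reporter signal over DMSO so potencies reflect activators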); details: HepG2 Attagene TRANS reporter, ERRg transactivation
Sequence of Estrogen-related receptor gamma (Homo sapiens) (P62508 whole entry, looked up, the tested form may be a part): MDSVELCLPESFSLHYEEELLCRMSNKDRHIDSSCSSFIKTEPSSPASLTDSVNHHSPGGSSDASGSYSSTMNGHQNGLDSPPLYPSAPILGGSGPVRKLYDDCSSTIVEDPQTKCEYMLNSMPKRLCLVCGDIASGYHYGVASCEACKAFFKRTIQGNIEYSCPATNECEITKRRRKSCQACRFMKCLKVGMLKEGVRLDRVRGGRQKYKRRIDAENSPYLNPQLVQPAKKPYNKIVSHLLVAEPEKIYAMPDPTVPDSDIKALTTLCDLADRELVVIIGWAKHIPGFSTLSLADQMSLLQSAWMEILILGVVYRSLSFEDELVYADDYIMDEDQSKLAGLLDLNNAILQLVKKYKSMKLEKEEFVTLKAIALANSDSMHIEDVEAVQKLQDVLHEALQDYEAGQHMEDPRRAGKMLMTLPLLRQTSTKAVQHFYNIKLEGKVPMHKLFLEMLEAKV
In short: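 Transient HepG2 transfectants, 24 h compound exposure, GAL4-UAS reporter mRNA by RT-PCR/6-FAM labelling/capillary electrophoresis; positive direction vs DMSO.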

Measured: AC50

Nc1cccc(N)c1
inactive: [1] | [2] | [3] | [4]

CC(=O)OCCC(C)C
inactive: [1] | [2] | [5] | [6] | [7]

COC(=O)CC(=O)OC
inactive: [1] | [2] | [3] | [8]

CC(O)CN(CCN(CC(C)O)CC(C)O)CC(C)O (stereo unspecified)
inactive: [1] | [2] | [3] | [4]

Cn1cnc([N+](=O)[O-])c1Sc1ncnc2nc[nH]c12
inactive: [1] | [2] | [6]
active: [9] 46.1 µM

CCOc1cccc(-n2cc(C(=O)N3CCN(c4cc(C(=O)O)c5ccccc5c4)CC3)nc2-c2ccc(C)cc2)c1
inactive: [1] | [4] | [7]
active: [2] 151 µM | [3] 27.2 µM

CC(C)=CCCC(C)CCO (stereo unspecified)
inactive: [1] | [2] | [6] | [4]
active: [9] 34 µM

O=C(O)c1cccc(N(Cc2cccnc2)c2ccc(OC(F)F)c(OC(F)F)c2)c1
inactive: [1] | [2] | [3] | [7] | [10]

CC(C)c1cccc(C(C)C)c1N1C(=O)c2ccc(O)cc2C1=O
active: [3] 33.9 µM
inactive: [1] | [2] | [4]

COCCOCCOCCOC
inactive: [1] | [2] | [3] | [4] | [7]

CCCCCCCCCCCCc1ccccc1
inactive: [1] | [2] | [3] | [10]

Fc1ccccc1[C@@H](F)COC1CCC(Nc2ncnc3[nH]ncc23)CC1 (stereo partly specified)
inactive: [1] | [2] | [4]
active: [3] 26 µM

CC(=O)c1ccc2c(c1)[C@H](NC(=O)c1ccc(F)cc1)[C@@H](O)C(C)(C)O2
inactive: [1] | [2] | [3] | [7]

Clc1nc(Cl)c(Cl)c(Cl)c1Cl
inactive: [1] | [2] | [3] | [4] | [7] | [10]

O=C1OC(=O)C2C3C=CC(C3)C12 (stereo unspecified)
inactive: [1] | [2] | [3] | [4]

CCCCC(CC)COC(=O)c1ccc(C(=O)OCC(CC)CCCC)cc1 (stereo unspecified)
inactive: [1] | [2] | [5] | [6] | [7]

CCN(C(=O)c1cc(C)cc(OC[C@H](C)Nc2ccncc2)c1)C(C)C
inactive: [1] | [2] | [6]

O=C1CCCCCN1
inactive: [1] | [2] | [3] | [10]

O=C(NS(=O)(=O)/C=C/c1ccccc1)c1ccc(F)cc1Cl
inactive: [1] | [2] | [9] | [6] | [4] | [10]

Cn1c(=O)c2c(ncn2C)n(C)c1=O
inactive: [1] | [2] | [4] | [10]

O=C1CCC(N2C(=O)c3ccccc3C2=O)C(=O)N1 (stereo unspecified)
inactive: [1] | [2] | [6] | [7]

Cc1[nH]cnc1C[C@H]1CCc2c(C)c3ccccc3n2C1=O
inactive: [2] | [10]
active: [1] 40.8 µM | [3] 29.7 µM

CCCCCCc1ccc(O)cc1O
active: [3] 38.7 µM | [6] 55.3 µM
inactive: [1] | [2] | [8]

CCOCCOCCOCCO
inactive: [1] | [2] | [3] | [4] | [7]

On1ccccc1=S
inactive: [1] | [2] | [3] | [6] | [10]

CCOCCO
inactive: [1] | [2] | [3] | [8]
